The text below walks through data of PubChem BioAssay (NCATS).

Values joined by “and” are separate entries in the source; they are usually repeats but may differ in a detail not shown here. Identical values can stand only once. Inconclusive results are not listed. Active and inactive are the calls of the source. Unless noted, calls follow the shape of the full dose curve.

Experiment [1] addresses Thyroid hormone receptor beta (Homo sapiens) (UniProt P10828). Description: qHTS assay for small molecule agonists of thyroid hormone receptor beta signaling (AID 588545). In short, it runs like this:
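In this cell-based screen, titrated compounds act on HEK 293 cells held in medium with 2% charcoal/dextran FBS, NEAA and pyruvate for 18 hrs at 37 C. Responses are expressed relative to T3 (10 nM) as 100% and basal DMSO as 0%.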
(In general: qHTS replaces the single test concentration by a dilution series.)

Experiment [2] is described as follows: qHTS assay for small molecule antagonists of retinoid X receptor alpha signaling (AID 588546; active = well fitted inhibition curve with a large enough effect in the signal ratio, with a control signal flat, not every such curve was filed as active; the % refers to the signal ratio;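 also: cells stimulated with 9-cis-retinoic acid as agonist; % is scaled to controls: 0 for no effect and ±100 for the full control effect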). As to conditions: HEK293T RXRa-UAS-bla, beta-lactamase ratio, antagonist mode; measured here: W530 green channel, cytotoxicity proxy. In a few lines:
(§1)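 Beta-lactamase reporter inhibition, read as CCF4 fluorescence ratio (ex 405, em 460/530 nm) after 2 h at RT. HEK293T UAS-bla cells, 2500/well, were stimulated with 9-cis-RA at 500 or 100 nM final alongside test compound for 18 h at 37 C.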

Experiment [3] deals with Retinoic acid receptor RXR-alpha (Homo sapiens) (UniProt P19793). The experiment is described as above. As to conditions: HEK293T RXRa-UAS-bla, beta-lactamase ratio, antagonist mode. In short, it runs like this:
as §1

Experiment [4] addresses Voltage-gated inwardly rectifying potassium channel KCNH2 (Homo sapiens) (UniProt Q12809). In words: qHTS Assay for Small Molecule Inhibitors of the Human hERG Channel Activity (AID 588834; active = well fitted curve in the direction sought with a large enough effect; an effect the other way counts as inactive or inconclusive;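 also: lower thallium flux fluorescence means stronger hERG block; nearly all actives have a fitted effect of over 50% in size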; also: potency is read from the fitted curve at half-maximal effect). In a few lines: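 hERG-BacMam U2OS, 2000 cells/well; 0.7X FluxOR loading 1 hr RT dark; cpd ~10 min 37 °C; stim buffer; FDSS fluorescence 2 min @ 1 s; AC50 Hill fit.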
A short description of experiment [5]: S16 Schwann cell viability assay (CellTiter-Glo assay) (AID 624031; active = well fitted curve in the direction sought with a large enough effect; an effect the other way counts as inactive or inconclusive;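 also: native untransfected S16 rat Schwann cells; cellular ATP luminescence as a viability measure; series mostly up to about 58 µM; plate controls were DMSO-treated cells for no effect and cell-free wells for full effect; nearly all actives have a fitted effect of over 70% in size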). In a few lines:
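Following overnight culture in 10% FBS DMEM, parental S16 rat Schwann cells are dosed for 24 h at 37 °C. Viability is read as CellTiter-Glo luminescence and expressed as % activity relative to DMSO (0%) and no-cell wells.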
In general terms: Cellular ATP, detected with luciferase, serves as a proxy for viable cell number.

The target of experiment [6] is Retinoic acid receptor RXR-alpha (Homo sapiens) (UniProt P19793). In words: qHTS assay for small molecule agonists of retinoid X receptor alpha signaling (AID 588544).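 Also: 0% = DMSO basal wells and 100% = reference agonist.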
Experiment [7] concerns the target Thyroid hormone receptor beta (Homo sapiens) (UniProt P10828). Description: qHTS assay for small molecule antagonists of thyroid hormone receptor beta signaling (AID 588547; active = well fitted inhibition curve with a large enough effect in the signal ratio, with a control signal flat, not every such curve was filed as active; the % refers to the signal ratio;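 also: cells stimulated with 0.4 nM T3 agonist during compound exposure; series mostly up to about 77 µM; % is scaled to controls: 0 for no effect and ±100 for the full control effect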). The settings on record: TR-UAS-bla HEK293, beta-lactamase ratio, antagonist mode, 18 h. In a few lines:
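TR-UAS-bla GripTite HEK293 cells in 2% charcoal/dextran FBS medium were preincubated 4 h at 37 C, given compound (0.59 nM to 92 uM) plus 0.4 nM T3 (final) for 18 h, then CCF4 for 2 h at RT; Hill fit gave IC50.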

Experiment [8] has as its target Luciferin 4-monooxygenase (Photinus pyralis) (UniProt P08659). Description: Biochemical firefly luciferase enzyme assay for NPC (AID 624030; active = well fitted curve in the direction sought with a large enough effect; an effect the other way counts as inactive or inconclusive;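 also: purified P. pyralis luciferase at 10 nM with luciferin and ATP substrate; series mostly up to about 59 µM; 0% = DMSO and -100% = full luciferase inhibition by PTC124 control; nearly all actives have a fitted effect of over 70% in size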). In short, it runs like this:
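Counter-screen for direct inhibition of the luciferase enzyme by approved-drug library compounds, run at 10 nM enzyme in 50 mM Tris acetate (final). Luminescence was read within 5 min of enzyme-buffer addition and normalized to PTC124 versus DMSO (0%).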

Experiment [9] is described as follows: S16 Schwann cell PMP22 intronic element firefly luciferase assay (AID 624032; active = well fitted curve in the direction sought with a large enough effect; an effect the other way counts as inactive or inconclusive; also: nearly all actives have a fitted effect of over 30% in size; also: potency is read from the fitted curve at half-maximal effect). In short, it runs like this: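 Rat S16 Schwann cells stably carrying a PMP22 intronic element-driven Fluc reporter were seeded overnight, then exposed to compounds for 24 h at 37 °C. Luminescence was normalized to PTC124 (positive control) and DMSO (0% activity).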

Chain of Retinoic acid receptor RXR-alpha (Homo sapiens) (P19793 whole entry, looked up): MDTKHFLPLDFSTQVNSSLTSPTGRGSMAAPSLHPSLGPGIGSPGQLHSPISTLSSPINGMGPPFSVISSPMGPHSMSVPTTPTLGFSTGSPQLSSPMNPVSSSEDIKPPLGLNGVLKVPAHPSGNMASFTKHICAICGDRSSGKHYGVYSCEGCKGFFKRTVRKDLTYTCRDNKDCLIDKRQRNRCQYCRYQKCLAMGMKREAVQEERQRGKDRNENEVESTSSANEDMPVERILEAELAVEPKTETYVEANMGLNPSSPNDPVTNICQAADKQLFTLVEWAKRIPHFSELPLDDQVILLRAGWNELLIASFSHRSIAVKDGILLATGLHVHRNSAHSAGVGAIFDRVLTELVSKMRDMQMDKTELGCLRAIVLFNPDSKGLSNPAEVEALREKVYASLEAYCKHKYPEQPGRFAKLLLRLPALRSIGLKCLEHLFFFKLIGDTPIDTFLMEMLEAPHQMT
Chain of Thyroid hormone receptor beta (Homo sapiens) (P10828 whole entry, looked up): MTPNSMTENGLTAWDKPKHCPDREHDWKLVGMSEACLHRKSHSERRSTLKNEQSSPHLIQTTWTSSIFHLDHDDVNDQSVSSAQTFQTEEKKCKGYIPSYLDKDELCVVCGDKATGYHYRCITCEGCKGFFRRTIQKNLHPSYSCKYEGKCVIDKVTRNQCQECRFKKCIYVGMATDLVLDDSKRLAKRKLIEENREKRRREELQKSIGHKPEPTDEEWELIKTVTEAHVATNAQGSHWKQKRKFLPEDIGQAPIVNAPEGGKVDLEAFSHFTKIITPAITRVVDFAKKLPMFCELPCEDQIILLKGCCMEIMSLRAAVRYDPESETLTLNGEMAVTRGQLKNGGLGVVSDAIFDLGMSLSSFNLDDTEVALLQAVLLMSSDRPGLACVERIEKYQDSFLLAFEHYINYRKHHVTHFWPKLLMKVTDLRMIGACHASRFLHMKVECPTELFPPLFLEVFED
Chain of Voltage-gated inwardly rectifying potassium channel KCNH2 (Homo sapiens) (Q12809 whole entry, looked up): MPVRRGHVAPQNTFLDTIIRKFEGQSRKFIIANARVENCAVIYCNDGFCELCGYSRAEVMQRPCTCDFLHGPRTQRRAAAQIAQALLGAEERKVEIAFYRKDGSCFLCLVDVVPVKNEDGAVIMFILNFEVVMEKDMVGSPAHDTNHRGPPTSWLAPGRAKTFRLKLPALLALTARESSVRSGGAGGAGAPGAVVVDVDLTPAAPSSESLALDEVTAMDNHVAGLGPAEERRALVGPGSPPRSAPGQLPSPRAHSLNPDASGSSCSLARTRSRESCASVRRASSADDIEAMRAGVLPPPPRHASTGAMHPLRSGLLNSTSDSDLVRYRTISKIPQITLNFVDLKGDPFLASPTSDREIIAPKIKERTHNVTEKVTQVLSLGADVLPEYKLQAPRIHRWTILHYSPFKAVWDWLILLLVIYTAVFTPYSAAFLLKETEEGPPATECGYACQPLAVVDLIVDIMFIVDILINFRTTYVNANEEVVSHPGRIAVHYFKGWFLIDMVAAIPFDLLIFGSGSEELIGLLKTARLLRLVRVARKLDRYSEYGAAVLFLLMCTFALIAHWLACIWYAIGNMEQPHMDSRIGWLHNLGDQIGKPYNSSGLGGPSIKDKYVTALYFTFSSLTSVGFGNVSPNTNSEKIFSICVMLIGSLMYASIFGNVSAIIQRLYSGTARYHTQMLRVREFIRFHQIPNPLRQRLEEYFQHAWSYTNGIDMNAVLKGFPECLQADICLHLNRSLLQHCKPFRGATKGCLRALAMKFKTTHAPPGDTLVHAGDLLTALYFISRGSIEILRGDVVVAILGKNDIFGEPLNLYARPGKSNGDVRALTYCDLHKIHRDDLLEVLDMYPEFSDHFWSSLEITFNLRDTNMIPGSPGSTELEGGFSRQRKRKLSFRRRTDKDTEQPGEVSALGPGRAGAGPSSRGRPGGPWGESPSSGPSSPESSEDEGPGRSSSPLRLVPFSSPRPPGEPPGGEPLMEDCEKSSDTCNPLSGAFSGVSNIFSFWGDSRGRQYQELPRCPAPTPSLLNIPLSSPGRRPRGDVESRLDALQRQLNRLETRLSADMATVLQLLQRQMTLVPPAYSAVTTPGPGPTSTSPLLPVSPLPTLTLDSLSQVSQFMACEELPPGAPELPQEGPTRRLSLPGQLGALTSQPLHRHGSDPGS
Chain of Luciferin 4-monooxygenase (Photinus pyralis) (P08659 whole entry, looked up): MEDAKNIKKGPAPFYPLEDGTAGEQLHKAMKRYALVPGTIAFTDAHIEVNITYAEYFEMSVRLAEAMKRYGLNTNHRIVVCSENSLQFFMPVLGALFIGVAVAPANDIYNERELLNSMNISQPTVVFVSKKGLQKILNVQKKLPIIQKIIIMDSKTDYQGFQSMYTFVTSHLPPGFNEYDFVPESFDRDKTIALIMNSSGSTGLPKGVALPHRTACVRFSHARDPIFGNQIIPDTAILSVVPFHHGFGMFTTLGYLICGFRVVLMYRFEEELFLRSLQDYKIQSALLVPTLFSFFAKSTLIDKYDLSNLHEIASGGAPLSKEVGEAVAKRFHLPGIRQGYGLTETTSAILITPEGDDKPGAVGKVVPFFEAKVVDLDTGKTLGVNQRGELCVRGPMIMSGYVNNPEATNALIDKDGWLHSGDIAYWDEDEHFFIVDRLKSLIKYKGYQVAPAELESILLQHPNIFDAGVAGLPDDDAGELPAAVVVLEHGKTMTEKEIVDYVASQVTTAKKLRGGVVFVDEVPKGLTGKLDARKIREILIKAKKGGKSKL

Take `O=C1CN(/N=C/c2ccc([N+](=O)[O-])o2)C(=O)N1`: the molecule was classed as inactive in experiment [1]. The figures for the max response in experiment [2] and in experiment [3] were 9.13% and 25.9% (inactive), respectively. For the same molecule, the Potency entry in [4] and in experiment [5] was “inactive” throughout.

Turning to `Oc1ccccc1O`, the outcome in [6] and in experiment [1] was inactive. For the same molecule, in experiment [7], the activity change % (negative = inhibition) was -12.3% (inactive). In addition, the Potency result in experiment [4] was “inactive”.

In the case of `N=C1N=C(N)c2cc3ccccc3cc21`, the molecule was classed as inactive in [6] and in experiment [1]. Moreover, the values for the max response in experiment [2] and in [3] were -9.13% and 48.9% (inactive), respectively. Also, in experiment [7], the activity change % (negative = inhibition) is 8.6% (inactive).

Turning to `CC(C)OC(=O)c1cc(C(=O)OC(C)C)cc([N+](=O)[O-])c1`, the max response in experiment [2] was -0.986%; in experiment [3], -4.84% (inactive). Moreover, the activity change % (negative = inhibition) in experiment [7] is 6.57% (inactive). For the same molecule, the Potency result in experiment [8] is “inactive”.

`O=C(OCc1ccccc1)c1ccccc1`: the molecule was called inactive in [6] and in [1]. In addition, the max response in experiment [2] was -18.5%; in experiment [3] it was -1.47% (inactive). The activity change % (negative = inhibition) in [7] was 12.6% (inactive). Also, the Potency result in [4] and in experiment [9] was “inactive” in each case.

Consider `CN1CCC[C@H]1c1cccnc1`, for which, in [1], the outcome was inactive. The activity change % (negative = inhibition) in experiment [7] is -9.11% (inactive) and 5.66% (inactive). In experiment [4], the Potency result was “inactive”.

As to `C=CCCCCCCCCC(=O)O`, the result in [6] and in experiment [1] was inactive. For the same molecule, the max response in experiment [2] was -3.51%; in experiment [3] it was -16.4% (inactive). Further, in experiment [7], the activity change % (negative = inhibition) is -5.71% (inactive). In addition, the Potency result in experiment [4], in [8], in [5] and in experiment [9] was “inactive” in each case.

`C=C/C(C)=C/[C@@]1(C)SC(=O)C(C)=C1O`: the Potency entry in [4] was “inactive”.

Take `O=C(O)/C=C\C(=O)O`: the molecule was classed as inactive in experiment [6] and in experiment [1]. For the same molecule, the max response was 0.438% in [2] and 2.25% (inactive) in experiment [3]. Further, in experiment [7], the activity change % (negative = inhibition) is -2.36% (inactive).

Consider `O=C(O)CCCC[C@@H]1CCSS1`, for which, in [4], the Potency result was “inactive”.

Regarding `Nc1ccc([N+](=O)[O-])cc1O`, the molecule was called inactive in [6] and in experiment [1]. Moreover, the max response in experiment [2] is 3.08% and -8.59%; in experiment [3] it was -3.43% (inactive) and -7.43% (inactive). In addition, the activity change % (negative = inhibition) in experiment [7] is 10% (inactive) and 1.31% (inactive). Further, the Potency result in experiment [4] was “inactive”.

Take `O=C(Nc1ccccc1)c1cc([N+](=O)[O-])ccc1Cl`: the call in experiment [1] was inactive. Also, the max response in [2] is -9.1%; in [3], -13.8% (inactive). In experiment [7], the activity change % (negative = inhibition) is 9.48% (inactive). The Potency entry in experiment [4] is “inactive”.

As for `NCCO`, the molecule was classed as inactive in [6]. The max response in experiment [2] is -11.1%; in [3] it was 21.6% (inactive). Also, the activity change % (negative = inhibition) in experiment [7] was -5.7% (inactive). For the same molecule, the Potency result in experiment [4] is “inactive”.

As for `COc1cc(CNC(=O)CCCC/C=C/C(C)C)ccc1O`, the outcome in experiment [6] and in experiment [1] was inactive. The max response in experiment [2] is 9.1%; in experiment [3], 4.06% (inactive). For the same molecule, in experiment [7], the activity change % (negative = inhibition) was 11.7% (inactive) and 10.6% (inactive). For the same molecule, the Potency entry in experiment [4] and in [5] was “inactive” in each case.

With `O=C(O)[C@@H]1C[C@@H](C(=O)O)N1`, the Potency result in [4] is “inactive”.

On to `CN1CCc2ccccc2Cc2[nH]c3ccccc3c2CC1`, for which the Potency in experiment [4] was 8.91 µM (active).

For `CCCOC(=O)c1ccc(O)cc1`, the call in experiment [6] and in [1] was inactive. The max response in experiment [2] is -12% and 3.27% and -2.1%; in experiment [3], -6.42% (inactive) and -2.27% (inactive) and -9.81% (inactive). In addition, the activity change % (negative = inhibition) in [7] is -17.9% (inactive) and -8.82% (inactive) and 6.79% (inactive). Further, the Potency entry in [4], in experiment [5] and in [9] was “inactive” in each case.

Consider `CC(C)NCC(O)COc1cccc2ccccc12` (stereo not given), for which the call in experiment [6] and in experiment [1] was inactive. For the same molecule, the results for the max response in [2] and in experiment [3] were 8.19% and -18.2% (inactive), respectively. In addition, the activity change % (negative = inhibition) in experiment [7] is -9.73% (inactive) and -17.8% (inactive).

Turning to `Cc1ccc(O)c(N=Nc2ccccc2)n1`, the Potency result in experiment [4] is “inactive”.

Consider `c1cnc2c(c1)ccc1cccnc12`, for which the activity change % (negative = inhibition) in experiment [7] is -10.3% (inactive). Further, in experiment [4], the Potency entry was “inactive”.

With `c1ccc2sc(SSc3nc4ccccc4s3)nc2c1`, the call in experiment [6] and in [1] was inactive. Also, the max response in [2] is -0.16% and -14.1%; in experiment [3], 0.434% (inactive) and -6.61% (inactive). Besides, the activity change % (negative = inhibition) in experiment [7] is 20.1% (inactive) and 3.58% (inactive). Also, the Potency entry in [4], in experiment [5] and in [9] was “inactive” throughout.

For the molecule `CN(C)CCC(c1ccc(Cl)cc1)c1ccccn1` (stereo not given), the outcome in experiment [6] and in [1] was inactive. Moreover, the max response in experiment [2] is -0.244%; in [3], -3.52% (inactive). Further, the activity change % (negative = inhibition) in experiment [7] is -21.7% (inactive).

Take `C#C[C@]1(O)CC[C@H]2[C@@H]3CCc4cc(O)ccc4[C@H]3CC[C@@]21C`: the result in experiment [1] was inactive. In addition, the activity change % (negative = inhibition) in [7] was -23% (inactive). In addition, the Potency entry in experiment [4] and in experiment [5] was “inactive” throughout. Also, the Potency in [9] was 12.8 µM (active).

Take `CN(C)c1ccc(N=NS(=O)(=O)O)cc1`: the outcome in [6] and in [1] was inactive. Also, the max response in experiment [2] is -9.95% and 2.36%; in experiment [3], -16.5% (inactive) and -8.55% (inactive). Besides, in experiment [7], the activity change % (negative = inhibition) was -11.7% (inactive). Moreover, the Potency entry in [4] was “inactive”.

Turning to `CCCCCCCCCCCCCCCCCC(=O)O`, the result in experiment [6] was inactive. The max response in [2] was -4.53% and -8.3% and -3.54%; in experiment [3], -9.45% (inactive) and 1.81% (inactive) and 3.06% (inactive). The Potency result in [4], in experiment [5] and in [9] was “inactive” in each case.
